7 compounds from PubChem BioAssay can be followed below.

Assay [1] in a line: compounds binding Alexa647 anti-His antibody – biochemical, small-molecule microarray, 635 nm fluorescence, artefact control for SMM control protein annotation, primary screen (AID 1128).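 Note: score merges feature fluorescence with signal-to-noise for each printed compound spot.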 To be noted: higher = more signal.
Assay [2] relates to Human papillomavirus type 1a E7 protein (residues 1-88). Put plainly: HPV1a E7 small-molecule binders, primary screen, biochemical, small-molecule microarray, residues 1-88, 635 nm (AID 1129). As to conditions: small-molecule microarray binding, fluorescence 635 nm; higher = more signal.
For assay [3], the target named is Focal adhesion kinase 1 (Homo sapiens) (UniProt Q05397). Put plainly: PTK2 protein binding on printed compound slides – biochemical, small-molecule microarray, 635/667 nm fluorescence, BSA, DTT, primary screen (AID 1130).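 Note: composite of spot emission at 667 nm and signal to noise over triplicate slides.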 To be noted: 635 nm fluorescence, higher = more signal.
Focal adhesion kinase 1 (Homo sapiens), sequence (Q05397 whole entry, looked up): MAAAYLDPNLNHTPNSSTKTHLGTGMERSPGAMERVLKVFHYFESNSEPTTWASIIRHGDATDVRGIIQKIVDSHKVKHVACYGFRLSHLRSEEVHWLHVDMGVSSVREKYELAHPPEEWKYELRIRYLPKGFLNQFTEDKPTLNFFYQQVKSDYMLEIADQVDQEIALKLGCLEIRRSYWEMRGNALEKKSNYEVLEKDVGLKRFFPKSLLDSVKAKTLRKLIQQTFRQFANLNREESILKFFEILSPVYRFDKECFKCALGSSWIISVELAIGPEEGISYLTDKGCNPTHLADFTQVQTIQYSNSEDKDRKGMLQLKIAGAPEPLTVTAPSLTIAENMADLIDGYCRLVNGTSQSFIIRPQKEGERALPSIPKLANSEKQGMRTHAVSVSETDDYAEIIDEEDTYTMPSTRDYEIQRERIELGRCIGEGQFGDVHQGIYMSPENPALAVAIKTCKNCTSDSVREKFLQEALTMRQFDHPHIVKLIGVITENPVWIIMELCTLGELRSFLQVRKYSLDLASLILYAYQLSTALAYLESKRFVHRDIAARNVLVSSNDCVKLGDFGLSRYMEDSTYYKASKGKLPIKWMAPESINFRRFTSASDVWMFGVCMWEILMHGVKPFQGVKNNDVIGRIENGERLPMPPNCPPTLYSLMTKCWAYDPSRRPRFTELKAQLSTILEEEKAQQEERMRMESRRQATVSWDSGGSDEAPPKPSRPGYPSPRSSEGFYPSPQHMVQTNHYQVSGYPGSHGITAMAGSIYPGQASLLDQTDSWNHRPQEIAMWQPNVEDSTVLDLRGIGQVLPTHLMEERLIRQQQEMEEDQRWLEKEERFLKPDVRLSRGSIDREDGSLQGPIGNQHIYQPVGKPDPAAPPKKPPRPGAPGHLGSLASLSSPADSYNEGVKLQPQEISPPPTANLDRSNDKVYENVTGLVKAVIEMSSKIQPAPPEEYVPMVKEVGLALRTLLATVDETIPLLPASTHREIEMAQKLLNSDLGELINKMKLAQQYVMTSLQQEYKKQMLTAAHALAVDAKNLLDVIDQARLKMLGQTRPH
The test system of assay [4] is Fibrinogen (Alexa647-labelled). Put plainly: Alexa647-fibrinogen binding to printed small molecules – biochemical, small-molecule microarray, 635/667 nm fluorescence, artefact control for SMM control-protein annotation, profiling panel (AID 1131).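 Note: z-score merges 667 nm fluorescence with per-spot signal-to-noise over triplicate slides.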 To be noted: fibrinogen-A647 binding fluorescence, higher = more signal.
For assay [5], the target named is Follistatin (Homo sapiens) (UniProt P19883). Put plainly: FST protein binding to printed compounds – biochemical, small-molecule microarray, 635/667 nm fluorescence, primary screen (AID 1132). To be noted: 635 nm fluorescence, higher = more signal.
Follistatin (Homo sapiens), sequence (P19883 whole entry, looked up): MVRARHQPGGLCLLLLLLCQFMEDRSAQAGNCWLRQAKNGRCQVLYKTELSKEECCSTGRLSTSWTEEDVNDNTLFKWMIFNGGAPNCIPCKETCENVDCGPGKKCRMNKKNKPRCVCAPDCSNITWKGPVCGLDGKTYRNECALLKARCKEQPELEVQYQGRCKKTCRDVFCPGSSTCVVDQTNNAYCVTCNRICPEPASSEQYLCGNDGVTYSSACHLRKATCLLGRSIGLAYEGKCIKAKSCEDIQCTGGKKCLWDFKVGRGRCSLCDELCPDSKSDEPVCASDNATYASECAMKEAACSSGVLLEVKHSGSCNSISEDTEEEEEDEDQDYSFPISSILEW
Assay [6] deals with Fibroblast growth factor 2 (Homo sapiens) (UniProt P09038). Put plainly: basic fibroblast growth factor binding to printed compounds – biochemical, small-molecule microarray, 635/667 nm fluorescence, primary screen (AID 1133). As to conditions: FGF2, fluorescence 635/667, higher = more signal.
Fibroblast growth factor 2 (Homo sapiens), sequence (P09038 whole entry, looked up): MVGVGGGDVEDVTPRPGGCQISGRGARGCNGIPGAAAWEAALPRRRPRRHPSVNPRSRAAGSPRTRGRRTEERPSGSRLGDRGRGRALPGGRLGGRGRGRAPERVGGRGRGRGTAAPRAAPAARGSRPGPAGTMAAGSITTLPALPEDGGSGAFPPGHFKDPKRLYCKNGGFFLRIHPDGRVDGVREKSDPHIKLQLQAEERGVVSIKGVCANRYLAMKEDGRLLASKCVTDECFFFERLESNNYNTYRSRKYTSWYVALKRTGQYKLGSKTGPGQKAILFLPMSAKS
Assay [7] in a line: JC-1 mitochondrial potential readout, lung cancer cells – cell-based, A549, JC-1 fluorescence, basal, 24 h, 100 nL, profiling panel (AID 1138).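 Note: A549 lung adenocarcinoma cells under basal conditions with no added stimulus; test concentration not given here.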 As to conditions: higher = more signal.
For another assay, the system named is Lefty1. The assay can be described thus: Lefty1 protein binding to printed compounds – biochemical, small-molecule microarray, 635/667 nm fluorescence, primary screen (AID 1139). As to conditions: fluorescence 635/667, higher = more signal.
The test system of assay [8] is wheat germ agglutinin (Triticum aestivum), Alexa647-labelled. The assay can be described thus: Alexa647-WGA lectin binding to printed small molecules – biochemical, small-molecule microarray, 635/667 nm fluorescence, artefact control for SMM control-protein annotation, profiling panel (AID 1140).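 Note: score merges 667 nm feature emission with signal to noise over triplicate slides.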 As to conditions: WGA-A647 binding, 635 nm fluorescence, higher = more signal.

The target in assay [9] is Luciferin 4-monooxygenase (Photinus pyralis) (UniProt P08659). The assay can be described thus: inhibition of purified Photinus pyralis luciferase – biochemical, luminescence, purified enzyme, 2006 set, primary screen (AID 1141).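 Note: cell-free assay with purified firefly luciferase at 100 ng per well in PBS; test concentration not given here.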 As to conditions: purified firefly luciferase, SteadyGlo luminescence, 30 min; higher = more signal, called active from +8 up or from −8 down.
Luciferin 4-monooxygenase (Photinus pyralis), sequence (P08659 whole entry, looked up): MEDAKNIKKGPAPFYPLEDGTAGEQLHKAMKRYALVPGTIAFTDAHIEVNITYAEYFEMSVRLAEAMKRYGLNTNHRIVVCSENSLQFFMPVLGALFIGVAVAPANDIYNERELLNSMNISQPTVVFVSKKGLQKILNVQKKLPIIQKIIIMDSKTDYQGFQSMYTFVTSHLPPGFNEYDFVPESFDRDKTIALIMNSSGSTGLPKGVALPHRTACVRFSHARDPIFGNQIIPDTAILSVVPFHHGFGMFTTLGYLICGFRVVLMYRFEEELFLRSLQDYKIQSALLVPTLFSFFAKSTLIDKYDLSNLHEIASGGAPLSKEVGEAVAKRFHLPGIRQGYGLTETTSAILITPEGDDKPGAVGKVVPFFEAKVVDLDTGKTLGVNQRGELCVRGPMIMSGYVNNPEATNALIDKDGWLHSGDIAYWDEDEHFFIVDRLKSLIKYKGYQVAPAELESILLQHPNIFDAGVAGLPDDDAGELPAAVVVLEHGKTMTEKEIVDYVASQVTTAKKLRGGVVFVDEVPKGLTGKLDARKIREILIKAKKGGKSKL
Assay [10] has as its system Wnt5a (protein binding on small-molecule microarray). Put plainly: small molecules binding Wnt5a protein – biophysical, small-molecule microarray, 635/667 nm fluorescence, primary screen (AID 1142).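 Note: fluorescence read at 667 nm with signal to noise per printed feature.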 As to conditions: 635 nm fluorescence, higher = more signal.
Assay [11] can be described thus: ATP-based viability of Huh7 replicon cells – cell-based, CellTiter-Glo luminescence, basal, 48 h, cytotoxicity control for HCV replication inhibitor project, primary screen (AID 1143).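 Note: Huh7 hepatoma cells carrying a hepatitis C replication reporter with no stimulus; test concentration not given here.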 As to conditions: higher = more signal, called active from +8 up or from −8 down. A general note: Replicon systems follow genome replication, usually without infectious particles.
The nature of assay [12]: Pseudomonas biofilm growth suppression – PAO1 strain, BacTiter-Glo luminescence, LB-PBS, primary screen (AID 1144). As to conditions: P. aeruginosa PAO1 biofilm, 12 h, higher = more signal.
Assay [13] is described as follows: basal CRE-LacZ reporter activity in PC12 – cell-based, unstimulated, primary screen (AID 1145). As to conditions: no forskolin, luminescence, 4.5 h, higher = more signal, called active from +8 up or from −8 down.
A short description of assay [14]: forskolin-driven CRE-LacZ activity in PC12 – cell-based, CRE-LacZ reporter, forskolin-stimulated, primary screen (AID 1146).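 Note: PC12 cells with 6xCRE LacZ reporter stimulated by forskolin 10 µM; beta-galactosidase reporter signal reflecting CREB driven transcription.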 As to conditions: luminescence, 4.5 h, higher = more signal, called active from +8 up or from −8 down.
For assay [15], the target named is Streptavidin (Streptomyces avidinii) (UniProt P22629). Put plainly: compounds binding control protein streptavidin – biophysical, small-molecule microarray, 635/667 nm fluorescence, artefact control for SMM compound annotation, primary screen (AID 1147).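 Note: signal reflects streptavidin binding to arrayed compounds as a control protein.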 As to conditions: higher = more signal.
Streptavidin (Streptomyces avidinii), sequence (P22629 whole entry, looked up): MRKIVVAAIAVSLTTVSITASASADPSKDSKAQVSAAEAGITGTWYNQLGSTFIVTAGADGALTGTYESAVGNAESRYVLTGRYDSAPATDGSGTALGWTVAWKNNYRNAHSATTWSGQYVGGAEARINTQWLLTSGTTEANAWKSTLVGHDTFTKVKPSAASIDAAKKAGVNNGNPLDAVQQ
The nature of assay [16]: probe aInhba binding on compound microarray – biochemical, small-molecule microarray, 635/667 nm fluorescence, primary screen (AID 1148).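 Note: score merges 667nm spot fluorescence with signal-to-noise for antibody binding to printed compounds.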 As to conditions: higher = more signal.
Assay [17] deals with Torsin-1A (Homo sapiens) (UniProt O14656). The assay can be described thus: TOR1A wild-type binding on microarray – cell lysate, small-molecule microarray, lysate, 635/667 nm, primary screen (AID 1149). As to conditions: COS7 hTOR1A-WT lysate, 635 nm fluorescence, higher = more signal.
Torsin-1A (Homo sapiens), sequence (O14656 whole entry, looked up): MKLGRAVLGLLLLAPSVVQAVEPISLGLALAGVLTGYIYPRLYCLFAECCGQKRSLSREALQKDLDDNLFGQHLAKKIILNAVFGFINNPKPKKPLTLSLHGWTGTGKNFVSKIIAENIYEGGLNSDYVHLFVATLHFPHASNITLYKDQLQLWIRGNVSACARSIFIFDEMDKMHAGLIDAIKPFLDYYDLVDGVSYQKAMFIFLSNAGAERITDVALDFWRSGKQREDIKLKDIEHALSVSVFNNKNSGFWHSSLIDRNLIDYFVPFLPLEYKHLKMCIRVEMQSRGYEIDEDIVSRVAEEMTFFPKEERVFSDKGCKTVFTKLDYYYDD
The target is the same in assay [18]. The assay can be described thus: torsin A mutant lysate binding on microarrays – cell lysate, small-molecule microarray, COS7 lysate, 635/667 nm fluorescence, primary screen (AID 1150).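 Note: score pools 667 nm emission and signal to noise measuring lysate protein binding.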 To be noted: COS7 hTOR1A mutant lysate, 635 nm fluorescence, higher = more signal.
Assay [19] deals with Sonic hedgehog protein (Shh). Put plainly: Sonic hedgehog microarray binding compounds – biochemical, small-molecule microarray, 635/667 nm fluorescence, primary screen (AID 1151).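 Note: Shh protein binding to compounds spotted on small-molecule microarray slides; score combines spot fluorescence intensity with signal-to-noise across triplicate slides.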 As to conditions: 635 nm fluorescence, higher = more signal.

Activity calls are given as the source filed them. Unless noted, the rule behind the calls is not given here.

Take `NCCCCCNC(=O)[C@@H]1C[C@@H]2C(=O)NCC(=O)N2[C@@H]1c1ccc(O)cc1`: the composite z-score in [1] was 2.18; in assay [2] it was 1.19; in [3], 0.0992; in assay [4], 0.948; in [5] it was 1.51; in [6] it was 1.79. For the same compound, the composite z-score with Lefty1 was 1.76; in assay [8], 0.891; in [10], 0.892; in assay [15] it was 1.2; in [16] it was -0.0963; with Torsin-1A (Homo sapiens) [17], 1.06. Moreover, the composite z-score with Torsin-1A (Homo sapiens) [18] was determined as 0.682; in [19], 2.06. In addition, the z-score in assay [7] is 1.41; in assay [9], -1.11 (inactive); in assay [11], 0.104 (inactive); in assay [12] it was -0.735 (inactive); in assay [13] it was 0.557 (inactive); in [14] it was 0.467 (inactive).

`CCCC=C(CCC)[C@@H](NS(=O)(=O)c1cccs1)c1ccc(C(=O)OC)cc1`: the composite z-score is 1.16 in assay [1]; 1.17 in [2]; 0.496 in [3]; 1.02 in assay [4]; 0.825 in [5]; -0.186 in assay [6]. In addition, the composite z-score was -0.3 with Lefty1; 1.17 in assay [8]; 0.247 in assay [10]; 1.37 in assay [15]; 0.16 in [16]; -0.0907 in the assay with Torsin-1A (Homo sapiens) [17]. In addition, the composite z-score was 0.647 with Torsin-1A (Homo sapiens) [18] and -0.168 in [19]. The z-score was -2.96 in assay [7]; 0.917 (inactive) in [9]; -3.88 (inactive) in assay [11]; 0.276 (inactive) in [12]; 0.201 (inactive) in [13]; 0.91 (inactive) in assay [14].

As for `CC(=O)NCCCC[C@@H]1NC(=O)[C@@H]2C[C@H](C(=O)NCCCCCCNC(=O)CS)[C@H](c3cccc(OCCO)c3)N2C1=O`, the composite z-score is 1.23 in assay [1]; 1.1 in assay [2]; 0.314 in assay [3]; -0.917 in assay [4]; 1.24 in assay [5]; 1.59 in [6]. Besides, the composite z-score with Lefty1 was 0.574; in assay [8] it was 0.379; in [10], 0.611; in [15] it was -0.088; in [16] it was -0.179; with Torsin-1A (Homo sapiens) [17] it was 0.442. Moreover, the composite z-score in the assay with Torsin-1A (Homo sapiens) [18] was 0.669; in [19], 1.63. The z-score in assay [7] was 0.488; in [9], -0.242 (inactive); in assay [11], 0.206 (inactive); in assay [12] it was -1.05 (inactive); in [13], 0.135 (inactive); in assay [14] it was -0.67 (inactive).

For `O=C1NCC(=O)N2[C@@H]1C[C@@H](C(=O)O)[C@H]2c1cccc(OCCO)c1`, the composite z-score in assay [1] stood at 1.85; in assay [2], 1.34; in assay [3], 4.87; in [4] it was 0.654; in assay [5], 1.52; in assay [6] it was 1.5. Besides, the composite z-score in the assay with Lefty1 was 1.84; in [8], 1.45; in [10] it was 2.26; in [15], 2.8; in assay [16] it was 2.16; in the assay with Torsin-1A (Homo sapiens) [17], 3.24. Further, the composite z-score with Torsin-1A (Homo sapiens) [18] amounted to 3.69; in assay [19], 1.63. Also, the z-score is 0.221 in assay [7]; -0.707 (inactive) in [9]; -0.095 (inactive) in [11]; 4.41 (inactive) in assay [12]; 0.822 (inactive) in [13]; -0.393 (inactive) in assay [14].

For the compound `COCCOC(=O)N1C(=O)[C@@]2(c3cc(C#Cc4ccc(OC)cc4)ccc31)[C@H](c1ccc(O)cc1)N1[C@H](c3ccccc3)[C@H](c3ccccc3)OC(=O)[C@H]1[C@@H]2C(=O)NC[C@H](O)c1ccccc1`, the composite z-score in assay [1] was 0.522; in assay [2], 1.22; in [3], -0.0575; in [4], 0.994; in assay [5], 1.3; in assay [6] it was 1.4. In addition, the composite z-score was 1.33 in the assay with Lefty1; 0.623 in assay [8]; 0.763 in assay [10]; 0.452 in assay [15]; -0.0259 in [16]; 0.105 in the assay with Torsin-1A (Homo sapiens) [17]. For the same compound, the composite z-score with Torsin-1A (Homo sapiens) [18] was 1.07; in [19] it was 2.05. In addition, the z-score in [7] is -1.51; in assay [9], 1.05 (inactive); in [11], -3.94 (inactive); in [12], -0.88 (inactive); in [13], -1.15 (inactive); in assay [14] it was 0.7 (inactive).

Consider `CCCCCN1CC=CC23O[C@@H]4/C=C\CCCOC(=O)C4[C@H]2C(=O)N(CCCO)[C@@H]3C1=O` (stereo not given in full), for which the composite z-score in assay [1] is 2.06; in assay [2] it was 1.3; in assay [3] it was 1.23; in assay [4], -0.965; in assay [5], -0.162; in assay [6] it was -0.281. Further, the composite z-score is 0.157 in the assay on Lefty1; 0.197 in assay [8]; 0.132 in assay [10]; -0.413 in [15]; -0.233 in [16]; 2.02 with Torsin-1A (Homo sapiens) [17]. The composite z-score in the assay with Torsin-1A (Homo sapiens) [18] was 2.27; in assay [19], -0.163. In addition, the z-score is -0.564 in assay [7]; -2.41 (inactive) in [9]; 0.37 (inactive) in assay [11]; -1.17 (inactive) in assay [12]; -0.619 (inactive) in assay [13]; -0.812 (inactive) in assay [14].

For the compound `CCOC(=O)C[C@H]1[C@H](OC(=O)Cc2ccc3c(c2)OCO3)[C@@H](NC(=O)c2ccc(-c3ccccc3)cc2)c2cc(OCCCO)ccc2N1C(=O)Cc1ccc(OC)cc1`, the composite z-score in assay [1] was found to be 0.0923; in [2], 0.516; in assay [3], 0.165; in assay [4] it was 0.872; in assay [5] it was 0.518; in [6] it was 0.28. For the same compound, the composite z-score in the assay with Lefty1 was 0.475; in assay [8] it was 0.415; in assay [10] it was 0.267; in assay [15], 0.0687; in assay [16], -0.0754; with Torsin-1A (Homo sapiens) [17], 0.0816. The composite z-score with Torsin-1A (Homo sapiens) [18] worked out at 0.394; in assay [19], 0.965. In addition, the z-score is 1.24 in [7]; -1.11 (inactive) in assay [9]; -0.921 (inactive) in assay [11]; -0.304 (inactive) in assay [12]; 6.24 (inactive) in assay [13]; 0.0489 (inactive) in [14].
